Measured values from PubChem BioAssay AID493168 (National Center for Advancing Translational Sciences (NCATS), 2011).
Inconclusive results are not listed. The source made the active and inactive calls. Calls follow the shape of the dose curve; as a rule, active = well fitted inhibition curve with a large enough effect; inconclusive = small, poorly fitted or top-dose-only effect, or effect the other way; inactive = flat fitted curve, though single readings scatter.

Biological target: Ubiquitin carboxyl-terminal hydrolase 2 (Homo sapiens) (UniProt O75604)
Sequence (O75604 whole entry, looked up): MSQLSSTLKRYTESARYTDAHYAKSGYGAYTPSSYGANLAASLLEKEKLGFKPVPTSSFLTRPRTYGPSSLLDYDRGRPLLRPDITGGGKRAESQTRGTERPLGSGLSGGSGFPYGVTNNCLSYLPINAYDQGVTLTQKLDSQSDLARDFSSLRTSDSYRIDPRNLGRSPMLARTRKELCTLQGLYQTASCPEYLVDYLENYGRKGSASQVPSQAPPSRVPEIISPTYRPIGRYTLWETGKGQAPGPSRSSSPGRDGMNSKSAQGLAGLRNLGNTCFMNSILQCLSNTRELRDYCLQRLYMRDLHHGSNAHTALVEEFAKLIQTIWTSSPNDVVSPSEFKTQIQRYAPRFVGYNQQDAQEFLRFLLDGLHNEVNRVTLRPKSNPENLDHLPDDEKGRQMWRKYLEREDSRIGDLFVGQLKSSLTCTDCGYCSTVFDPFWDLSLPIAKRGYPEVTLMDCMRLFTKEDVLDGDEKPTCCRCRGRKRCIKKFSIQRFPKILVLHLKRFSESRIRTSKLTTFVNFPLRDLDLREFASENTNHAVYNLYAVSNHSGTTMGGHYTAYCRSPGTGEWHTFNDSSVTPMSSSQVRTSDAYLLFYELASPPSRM
Test: Confirmation Assay for Inhibitors of Ubiquitin-specific Protease USP2a Using CHOP2 as the Reporter; also: nearly all actives have a fitted effect of over 55% in size;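 as to activity change, negative = inhibition: plate controls were DMSO wells for no effect and full inhibition by NEM control for full effect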
Conditions: USP2 core, Ub-CHOP2 coupled reporter fluorescence; series mostly up to 38.3 µM; activity change, negative = inhibition: at the top concentration
Procedure, shortened: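 USP2 core (10 nM final) was preincubated with compound for 30 min at RT in Tris-HCl pH 8.0, CaCl2, beta-mercaptoethanol, CHAPS. Ub-CHOP2 and reporter substrate (25 nM final each) were added, and fluorescence (Ex 485/Em 531 nm) was read after 60 min.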
Potency is read from the fitted curve at half-maximal effect.

Activity change, negative = inhibition, inactive:
CC1=C(C(=O)OC(C)C)C(C)C(C(=O)OC(C)C)=C(C)N1 0.166%
CCOC(=O)C1CCN(C(=O)COC(=O)c2c(C)c(CC)nc3ccccc23)CC1 -0.67%
O=C(Nc1ccc(S(=O)(=O)Nc2ncccn2)cc1)c1ccc(S(=O)(=O)N2CCCC2)cc1 -1.15%
COc1cc(/C=C/C(=O)OCC(=O)NC(=O)NCc2ccco2)ccc1OC(F)F -5.33%
CC(C)n1nc(C(=O)Nc2ccccc2N2CCOCC2)c2ccccc2c1=O 0.877%
O=C(Nc1ccc(Oc2ccc(Cl)cc2)cc1)c1ncn[nH]1 0.723%
Cc1c(O)c(CN2CCCC2)cc2c3c(c(=O)oc12)CCC3 -1.61%
COc1ccc(Cl)cc1S(=O)(=O)Nc1cccc(C(=O)O)c1 0.617%
O=c1oc2ccccc2n1Cn1c(=O)oc2ccccc21 2.63%
COc1cccc(C(=O)NC(C)c2ccc(-c3ccccc3)cc2)c1OC (stereo not given) -3.09%
COc1cccc(NC(=O)c2ccccc2-c2nc(-c3cccc(C)c3)no2)c1 1.17%
CCOC(=O)c1sc(NC(=O)Nc2ccccc2)cc1C 2.01%
Cc1nn(CC(=O)Nc2cccc(S(N)(=O)=O)c2)c(C)c1[N+](=O)[O-] 1.06%
Nc1c(C(=O)Nc2ccc(Cl)cc2)oc2ccccc12 -4.81%
Cc1noc(/C=C/NCc2cccnc2)c1S(=O)(=O)N(C)CC(=O)N1CCc2ccccc21 0.283%
Cc1ccc(C(=O)c2coc3c2C(=O)C(=O)c2ccccc2-3)cc1 -1.36%
CC(C)(C)[C@H]1COC(=O)[C@@H](Cc2ccc(F)cc2)C/C=C\C[C@@H](CC(=O)N[C@H](CO)Cc2ccccc2)C(=O)N1 2.33%
CC1(C(=O)O)Sc2[nH]c(=O)sc2C2c3ccccc3OC(=O)C21 (stereo not given) -1.68%
CC(=O)N1CCCc2cc(S(=O)(=O)CCC(=O)N3CCN(c4cccc(C)c4)C(C)C3)ccc21 (stereo not given) -0.169%
CNc1cccccc1=S 1.21%
Cc1ccc(C(=O)COC(=O)CNC(=O)CN2C(=O)c3ccccc3C2=O)cc1 5.5%
CCn1c(COc2ccc(C)cc2)nnc1SCC(=O)Nc1ccc2c(c1)OCCO2 -3.89%
COc1ccc(S(=O)(=O)N2CCCC2C(=O)NCc2cccs2)cc1 (stereo not given) 2.04%
O=C(CSc1nc2ccccc2s1)NCCCN1CCOCC1 3.93%
Cc1cccc(Nc2nc(NCc3ccco3)c3ccccc3n2)c1 -6.47%
CC(C)(C)OC(=O)C[C@H]1C/C=C\C[C@H](CC(=O)N(CCO)Cc2ccccc2)C(=O)NC[C@H](c2ccccc2)OC1=O 3.72%
Cc1ccc(N(CC(=O)N/N=C/c2ccco2)S(=O)(=O)c2ccccc2)cc1 0.234%
Cn1c(=O)c2c(nc(CN3CCN(C(=O)c4ccco4)CC3)n2CCCc2ccccc2)n(C)c1=O 1.35%
Cc1ccc(Nc2nc(N)nc(CN3CCN(C(=O)c4ccco4)CC3)n2)cc1Cl -2.65%
COc1ccc(-c2cc(C(F)(F)F)nc(S(C)(=O)=O)n2)cc1 -3.75%
COc1cccc(-c2csc3nnc(SCC(=O)NCc4cccs4)n23)c1 -0.609%
Cc1ccc(-c2c(C#N)c(N)nc3c2CCCCC3)o1 3.04%
CCN(CC)S(=O)(=O)c1ccc(Cl)c(NC(=O)COC(=O)c2c(C)noc2C)c1 9.62%

Potency, active:
CCCCCCCCCC[N+](C)(C)CC/C=C1/c2ccccc2Sc2ccc(Cl)cc21 13.1 µM
Cc1ccc(/C=C2/SC(=S)N(c3ccc(S(=O)(=O)Nc4nccs4)cc3)C2=O)cc1 6.56 µM
CCn1c(=O)c(C(=O)Nc2ccccc2S(N)(=O)=O)c(O)c2ccccc21 13.1 µM
Cc1cc(-c2csc(NCc3ccccc3)n2)c(C)n1C 18.5 µM
CC(C)c1ccc2c(c1)c(SC(C)(C)C)c(CC(C)(C)C(=O)O)n2Cc1ccc(Cl)cc1 6.56 µM
O=C(O)C(Cc1ccccc1)N1C(=O)/C(=C/C=C/c2ccco2)SC1=S (stereo not given) 7.36 µM
NC1=NC(=O)/C(=C/c2cccc(-c3ccc(S(N)(=O)=O)cc3)c2)S1 9.27 µM
